Molecules are shown by their SMILES. Activity calls are given as the source filed them. How the source made its calls: active means hit-call score of the fitted dose curve at least 0.9, where 1 is the maximum; inactive means score below 0.9.

Hypoxia-inducible factor 1-alpha (Homo sapiens), sequence (Q16665 whole entry, looked up): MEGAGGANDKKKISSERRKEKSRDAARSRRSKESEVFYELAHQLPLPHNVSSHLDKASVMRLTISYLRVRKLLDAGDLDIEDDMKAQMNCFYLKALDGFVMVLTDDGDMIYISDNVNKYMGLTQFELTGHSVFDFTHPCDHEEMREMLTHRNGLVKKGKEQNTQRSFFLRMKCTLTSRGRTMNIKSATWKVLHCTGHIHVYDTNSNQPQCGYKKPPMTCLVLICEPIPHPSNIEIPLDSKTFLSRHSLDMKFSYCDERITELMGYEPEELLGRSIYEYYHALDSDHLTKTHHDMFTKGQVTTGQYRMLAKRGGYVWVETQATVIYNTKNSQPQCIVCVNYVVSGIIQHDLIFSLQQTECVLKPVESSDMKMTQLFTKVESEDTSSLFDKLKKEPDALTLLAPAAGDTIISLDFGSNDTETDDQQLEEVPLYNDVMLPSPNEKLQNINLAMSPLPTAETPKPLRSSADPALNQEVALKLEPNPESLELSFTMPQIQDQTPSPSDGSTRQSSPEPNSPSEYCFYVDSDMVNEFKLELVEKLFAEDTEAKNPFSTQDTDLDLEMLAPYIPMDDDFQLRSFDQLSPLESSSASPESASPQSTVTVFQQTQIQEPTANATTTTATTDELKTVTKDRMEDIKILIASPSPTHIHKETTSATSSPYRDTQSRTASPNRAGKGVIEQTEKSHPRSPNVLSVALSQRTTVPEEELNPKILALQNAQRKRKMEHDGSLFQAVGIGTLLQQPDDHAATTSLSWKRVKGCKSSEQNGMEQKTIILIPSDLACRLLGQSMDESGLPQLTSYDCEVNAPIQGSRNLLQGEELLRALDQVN

Tested on in the first assay: not listed separately
Kind of assay: ATG_M_06_CIS: Attagene CIS-FACTORIAL HepG2 Assay for M06 Transcription Factor (Internal Marker) (AID 2282950). As to conditions: HepG2 Attagene CIS-FACTORIAL M06 internal marker reporter; actives raise or lower the signal. The gist of the method:
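HepG2 liver cells, 24 h exposure. Reporter transcripts from transfected cis-element constructs quantified by RT-PCR/capillary electrophoresis fluorescence. Bidirectional curve fit against DMSO.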
As for `Cc1cc(=O)[nH]o1`, the molecule was called inactive.

For the molecule `CCCCC(CC)CO[N+](=O)[O-]` (stereo not given), the call was inactive.

For the molecule `COP(=S)(OC)Oc1c(Cl)cc(C)cc1Cl`, the call was inactive.

For `O=Cc1cccc(Oc2ccccc2)c1`, the result was inactive.

Regarding `COP(=S)(OC)Oc1ccc(S(=O)(=O)N(C)C)cc1`, the molecule was called inactive.

Take `CCCCCCCCc1ccc(O)cc1`: the result was inactive.

On to `CC(=O)C(Cl)C(=O)N(C)C` (stereo not given), for which the call was inactive.

With `Cl/C=C/Cl`, the result was inactive.

For `O=P(O)(O)CN(CP(=O)(O)O)CP(=O)(O)O`, the result was inactive.

For the molecule `O=CC=O`, the outcome was inactive.

Turning to `O=c1[nH]c(=O)[nH]c(=O)[nH]1`, the molecule was classed as inactive.

Consider `CNC`, for which the molecule was classed as inactive.

Regarding `CC(=O)c1cc(C(C)(C)C)cc2c1CCC2(C)C`, the molecule was called inactive.

As for `CCc1ccccc1N`, the molecule was classed as inactive.

On to `O=C(CCl)CCl`, for which the molecule was called inactive.

In the case of `ClCc1ccccn1`, the call was inactive.

`O=C/C=C/c1ccccc1`: the molecule was called inactive.

Regarding `CC(C#N)CCC#N` (stereo not given), the result was inactive.

For `C=CC(=O)OCCCCCC(C)C`, the outcome was inactive.

`O=C1C(Cl)=C(Cl)C(=O)c2ccccc21`: the result was inactive.

Regarding `ClCC(Cl)CCl`, the molecule was called inactive.

Take `COc1cc(OC)nc(NC(=O)NS(=O)(=O)c2ncccc2C(=O)N(C)C)n1`: the molecule was classed as inactive.

On to `ClC1=C(Cl)[C@]2(Cl)[C@H]3[C@H]([C@H]4C=C[C@H]3C4)[C@@]1(Cl)C2(Cl)Cl`, for which the call was inactive.

Consider `COP(=S)(OC)Oc1cc(Cl)c(Cl)cc1Cl`, for which the outcome was inactive.

Regarding `CCC(C)c1cccc(C(C)CC)c1O` (stereo not given), the molecule was called inactive.

As to `C=CC#N`, the call was inactive.

For the molecule `ClC(Cl)=C(Cl)C(Cl)=C(Cl)Cl`, the result was inactive.

On to `O=S(=O)(c1ccc(Cl)cc1)c1ccc(Cl)cc1`, for which the call was inactive.

As to `CCCCP(CCCC)CCCC`, the molecule was classed as inactive.

For the molecule `CC(Br)C(=O)O` (stereo not given), the call was inactive.

For the molecule `Nc1ccc(-c2ccc(N)c(Cl)c2)cc1Cl`, the molecule was classed as inactive.

With `O=C(NCO)NCO`, the call was inactive.

Consider `C=C(C)C#N`, for which the molecule was called inactive.

Turning to `COc1cccc(C=O)c1`, the outcome was inactive.

As for `OCC(O)CCl` (stereo not given), the molecule was classed as inactive.

Turning to `Cc1ccccc1C(=O)Nc1cccc(OC(C)C)c1`, the outcome was inactive.

Turning to `CC(C)(c1ccc(OCC2CO2)cc1)c1ccc(OCC2CO2)cc1` (stereo not given), the call was inactive.

As to `CCC[CH2][Sn]([CH2]CCC)([CH2]CCC)[O]C(=O)c1ccccc1`, the molecule was called inactive.

In the case of `Nc1ccc(N=Nc2ccc(-c3ccc(N=Nc4c(S(=O)(=O)O)cc5cc(S(=O)(=O)O)c(N=Nc6ccccc6)c(O)c5c4N)cc3)cc2)c(N)c1`, the result was inactive.

The target of another assay is Hypoxia-inducible factor 1-alpha (Homo sapiens) (UniProt Q16665). Kind of assay: ATG_HIF1a_CIS: Attagene CIS-FACTORIAL HepG2 Assay for human Hypoxia Inducible Factor 1 (HIF1A) (AID 2282951). The settings on record: HepG2 Attagene cis-factorial HIF1a reporter transcription; actives raise or lower the signal. Summed up:
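Cis-element reporter constructs were transiently transfected into HepG2 cells, which were treated for 24 h; reporter RNA was reverse-transcribed, amplified, labelled and resolved by capillary electrophoresis.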
For `Cc1cc(=O)[nH]o1`, the call was inactive.

On to `CCCCC(CC)CO[N+](=O)[O-]` (stereo not given), for which the half-maximal activity concentration (AC50) was 4.37 µM (active).

On to `COP(=S)(OC)Oc1c(Cl)cc(C)cc1Cl`, for which the molecule was called inactive.

As for `O=Cc1cccc(Oc2ccccc2)c1`, the call was inactive.

In the case of `COP(=S)(OC)Oc1ccc(S(=O)(=O)N(C)C)cc1`, the outcome was inactive.

As to `CCCCCCCCc1ccc(O)cc1`, the molecule was classed as inactive.

Regarding `CC(=O)C(Cl)C(=O)N(C)C` (stereo not given), the outcome was inactive.

Turning to `Cl/C=C/Cl`, the molecule was classed as inactive.

Regarding `O=P(O)(O)CN(CP(=O)(O)O)CP(=O)(O)O`, the outcome was inactive.

With `O=CC=O`, the call was inactive.

With `O=c1[nH]c(=O)[nH]c(=O)[nH]1`, the molecule was called inactive.

Regarding `CNC`, the molecule was classed as inactive.

Turning to `CC(=O)c1cc(C(C)(C)C)cc2c1CCC2(C)C`, the result was inactive.

For `CCc1ccccc1N`, the call was inactive.

Take `O=C(CCl)CCl`: the concentration at half-maximal activity (AC50) was 45.6 µM (active).

Consider `ClCc1ccccn1`, for which the result was inactive.

Turning to `O=C/C=C/c1ccccc1`, the call was inactive.

Take `CC(C#N)CCC#N` (stereo not given): the outcome was inactive.

Consider `C=CC(=O)OCCCCCC(C)C`, for which the result was inactive.

As for `O=C1C(Cl)=C(Cl)C(=O)c2ccccc21`, the result was inactive.

For the molecule `ClCC(Cl)CCl`, the result was inactive.

As for `COc1cc(OC)nc(NC(=O)NS(=O)(=O)c2ncccc2C(=O)N(C)C)n1`, the molecule was classed as inactive.

Consider `ClC1=C(Cl)[C@]2(Cl)[C@H]3[C@H]([C@H]4C=C[C@H]3C4)[C@@]1(Cl)C2(Cl)Cl`, for which the concentration at half-maximal activity (AC50) was 4.66 µM (active).

As for `COP(=S)(OC)Oc1cc(Cl)c(Cl)cc1Cl`, the outcome was inactive.

`CCC(C)c1cccc(C(C)CC)c1O` (stereo not given): the outcome was inactive.

On to `C=CC#N`, for which the outcome was inactive.

Take `ClC(Cl)=C(Cl)C(Cl)=C(Cl)Cl`: the molecule was called inactive.

On to `O=S(=O)(c1ccc(Cl)cc1)c1ccc(Cl)cc1`, for which the call was inactive.

Turning to `CCCCP(CCCC)CCCC`, the outcome was inactive.

Consider `CC(Br)C(=O)O` (stereo not given), for which the call was inactive.

As to `Nc1ccc(-c2ccc(N)c(Cl)c2)cc1Cl`, the call was inactive.

As to `O=C(NCO)NCO`, the outcome was inactive.

For the molecule `C=C(C)C#N`, the outcome was inactive.

On to `COc1cccc(C=O)c1`, for which the molecule was classed as inactive.

On to `OCC(O)CCl` (stereo not given), for which the outcome was inactive.

As to `Cc1ccccc1C(=O)Nc1cccc(OC(C)C)c1`, the molecule was called inactive.

As for `CC(C)(c1ccc(OCC2CO2)cc1)c1ccc(OCC2CO2)cc1` (stereo not given), the AC50 is 31.2 µM (active).

In the case of `CCC[CH2][Sn]([CH2]CCC)([CH2]CCC)[O]C(=O)c1ccccc1`, the molecule was classed as inactive.

Consider `Nc1ccc(N=Nc2ccc(-c3ccc(N=Nc4c(S(=O)(=O)O)cc5cc(S(=O)(=O)O)c(N=Nc6ccccc6)c(O)c5c4N)cc3)cc2)c(N)c1`, for which the outcome was inactive.

In another assay the target is Hepatocyte nuclear factor 6 (Homo sapiens) (UniProt Q9UBC0). Kind of assay: ATG_HNF6_CIS: Attagene CIS-FACTORIAL HepG2 Assay for human Hepatocyte Nuclear Factor 6 (HNF6) (AID 2282952). As to conditions: HepG2 Attagene cis-factorial HNF6 reporter transcription; actives raise or lower the signal. The gist of the method: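 First, HepG2 cells were transfected with the multiplexed cis reporter library and dosed with chemical for 24 h. Next, RNA was reverse-transcribed, PCR-amplified and fluorescently labelled. Finally, HpaI-digested fragments were read by capillary electrophoresis.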
Hepatocyte nuclear factor 6 (Homo sapiens), sequence (Q9UBC0 whole entry, looked up, the tested form may be a part): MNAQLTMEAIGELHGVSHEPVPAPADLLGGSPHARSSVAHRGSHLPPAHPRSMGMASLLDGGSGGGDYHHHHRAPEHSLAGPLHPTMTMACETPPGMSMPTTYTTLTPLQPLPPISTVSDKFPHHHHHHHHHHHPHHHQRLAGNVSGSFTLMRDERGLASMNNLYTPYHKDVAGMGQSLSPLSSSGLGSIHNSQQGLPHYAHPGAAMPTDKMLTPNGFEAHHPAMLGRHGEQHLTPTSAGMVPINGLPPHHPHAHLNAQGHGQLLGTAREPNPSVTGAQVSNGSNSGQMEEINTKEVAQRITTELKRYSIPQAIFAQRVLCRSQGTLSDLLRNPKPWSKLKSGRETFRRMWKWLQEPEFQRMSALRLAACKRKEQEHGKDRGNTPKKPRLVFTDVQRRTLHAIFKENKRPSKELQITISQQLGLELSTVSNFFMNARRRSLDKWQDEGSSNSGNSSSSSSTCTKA
Regarding `Cc1cc(=O)[nH]o1`, the molecule was classed as inactive.

For `COP(=S)(OC)Oc1c(Cl)cc(C)cc1Cl`, the outcome was inactive.

For `COP(=S)(OC)Oc1ccc(S(=O)(=O)N(C)C)cc1`, the outcome was inactive.

Regarding `CCCCCCCCc1ccc(O)cc1`, the outcome was inactive.

For the molecule `Cl/C=C/Cl`, the outcome was inactive.

In the case of `O=P(O)(O)CN(CP(=O)(O)O)CP(=O)(O)O`, the outcome was inactive.

With `O=CC=O`, the call was inactive.

For the molecule `O=c1[nH]c(=O)[nH]c(=O)[nH]1`, the molecule was classed as inactive.

With `CC(=O)c1cc(C(C)(C)C)cc2c1CCC2(C)C`, the call was inactive.

Turning to `CCc1ccccc1N`, the molecule was called inactive.

As for `O=C(CCl)CCl`, the AC50 is 33.4 µM (active).

As for `ClCc1ccccn1`, the call was inactive.

Regarding `CC(C#N)CCC#N` (stereo not given), the call was inactive.

Regarding `O=C1C(Cl)=C(Cl)C(=O)c2ccccc21`, the result was inactive.

On to `ClCC(Cl)CCl`, for which the outcome was inactive.

For the molecule `COc1cc(OC)nc(NC(=O)NS(=O)(=O)c2ncccc2C(=O)N(C)C)n1`, the molecule was classed as inactive.

Take `COP(=S)(OC)Oc1cc(Cl)c(Cl)cc1Cl`: the call was inactive.

`ClC(Cl)=C(Cl)C(Cl)=C(Cl)Cl`: the molecule was called inactive.

For the molecule `O=S(=O)(c1ccc(Cl)cc1)c1ccc(Cl)cc1`, the molecule was classed as inactive.

Regarding `Nc1ccc(-c2ccc(N)c(Cl)c2)cc1Cl`, the molecule was called inactive.

In the case of `O=C(NCO)NCO`, the molecule was called inactive.

With `COc1cccc(C=O)c1`, the outcome was inactive.

With `OCC(O)CCl` (stereo not given), the molecule was classed as inactive.

On to `Cc1ccccc1C(=O)Nc1cccc(OC(C)C)c1`, for which the result was inactive.

Consider `CC(C)(c1ccc(OCC2CO2)cc1)c1ccc(OCC2CO2)cc1` (stereo not given), for which the molecule was called inactive.

`CCC[CH2][Sn]([CH2]CCC)([CH2]CCC)[O]C(=O)c1ccccc1`: the outcome was inactive.

Take `Nc1ccc(N=Nc2ccc(-c3ccc(N=Nc4c(S(=O)(=O)O)cc5cc(S(=O)(=O)O)c(N=Nc6ccccc6)c(O)c5c4N)cc3)cc2)c(N)c1`: the outcome was inactive.

For the origin of these results see PubChem BioAssay (EPA / NIEHS).
